TDP1 cell CPT: qHTS for Inhibitors of human tyrosyl-DNA phosphodiesterase 1 (TDP1): qHTS in cells in presence of CPT; chicken DT40 Tdp1-/-;hTDP1 cells + 20 nM CPT, ATP luminescence, 48 h; Potency, µM (highest dose often 46.2 µM), without a hit: top-dose activity change, negative = growth inhibition, hits mostly inhibitors; actives 12% (n = 420,000); AID 686979, 2013; note: % is set by controls: 0 for no effect and ±100 for the full control effect; nearly all actives have a fitted effect of over 55% in size
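Chicken DT40 Tdp1-/- cells complemented with human TDP1, 400 cells/well, exposed to compounds plus 20 nM camptothecin for at least 48 h at 37 C; viability read as ATP content by CellTiter-Glo luminescence.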
TGFb inhibitor: qHTS for Inhibitors of TGF-b. Potency, µM (highest dose often 46.1 µM), for inactives: at the highest dose activity, negative = inhibition, actives largely listed as inhibitors. actives 1.2% (n = 410,000). HepG2 CAGA-GFP TGF-b/SMAD3 reporter, GFP fluorescence, 18 h; TGF-beta stimulated, 500 pg/mL final. AID 588855, 2011; note: % is set by controls: 0 for no effect and ±100 for the full control effect; nearly all actives have a fitted effect of over 65% in size
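Inhibition of TGF-beta-driven CAGA-GFP reporter expression in HEPG2 cells is measured by cellular GFP fluorescence after 18 h stimulation with 500 pg/mL recombinant TGF-beta in 1% FBS medium at 37 degrees C.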
HepG2 viability: qHTS for Inhibitors of TGF-b: Cytotox Counterscreen. Potency, µM (top dose mostly 46.1 µM), for inactives: at the top dose activity change, negative = cytotoxicity, most hits filed as cytotoxic. HepG2 CAGA-GFP viability, ATP luminescence, 18 h. actives 0.76% (n = 410,000). AID 588856, 2011
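HepG2 CAGA-GFP cells (1000/well, DMEM with 1% FBS) received compound, then TGF-beta at 500 pg/mL final, and were incubated 18 hours at 37 degrees C. Viability was read by CellTiter-Glo luminescence. Media-only wells were set as complete cell-killing and DMSO as no toxicity.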
DT40 TDP1 no CPT: qHTS for Inhibitors of human tyrosyl-DNA phosphodiesterase 1 (TDP1): qHTS in cells in absence of CPT; DT40 Tdp1-/- hTDP1 cells, no CPT, ATP luminescence, 48 h; Potency, µM (titrated, usually from 46.2 µM), without a hit: at the top dose activity change, negative = growth inhibition, hits mostly inhibitors; actives 15% (n = 420,000); note: % is set by controls: 0 for no effect and ±100 for the full control effect; nearly all actives have a fitted effect of over 55% in size
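Growth of hTDP1-complemented DT40 Tdp1-knockout cells is measured by ATP luminescence after at least 48 hr compound exposure at 37 °C, with DMSO substituting for the 20 nM CPT used in the parallel screen.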
S2 tox: Viability Counterscreen for Primary qHTS for Inhibitors of ATXN expression | S2 cells (HEK-293 line with an ATXN2-luciferase reporter) viability, CellTiter-Fluor protease fluorescence, 24 h | Potency, µM (top dose mostly 56.7 µM), hits mostly cytotoxic | actives 0.49% (n = 400,000); note: nearly all actives have a fitted effect of over 40% in size
ATXN2 expr inh: Primary qHTS for Inhibitors of ATXN expression. HEK-293 ATXN2-luciferase reporter, luminescence, 24 h. Potency, µM (highest dose often 57 µM), inactives show top-dose activity change, negative = inhibition, usual class: inhibitors. actives 0.72% (n = 360,000). AID 1745845, 2022; note: % is set by controls: 0 for no effect and ±100 for the full control effect; nearly all actives have a fitted effect of over 55% in size
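ATXN2-luciferase reporter cells (luciferase flanked by upstream and downstream ATXN2 gene portions) were treated 24 h at 37 °C with compounds at up to 57 uM. SteadyGlo luminescence gave expression; GF-AFC fluorescence gave viability.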
Starred values were filed as active, the others as inactive; i = inactive; ? = inconclusive; . = no result shown; ! = not active in a repeat; [ ] = remark or other dose. A selection: hits, their analogues and other compounds. The true share with any hit is near 17%. Calls come from the whole dose curve; as a rule, active = well fitted curve in the direction sought with a large enough effect; inconclusive = small, poorly fitted or top-dose-only effect, or another doubt; inactive = no such curve, though single readings can be large; an effect the other way counts as inactive or inconclusive. Potency is the fitted concentration of half-maximal effect.

SMILES	TDP1 cell CPT	TGFb inhibitor	HepG2 viability	DT40 TDP1 no CPT	S2 tox	ATXN2 expr inh
Clc1ccc(-c2nc3c4ccccc4ccn3c2CC2CCCCC2)cc1	-23%	.	.	-27%	i	30%
Cc1ccc(C)c(OCC(O)CN2CCN(CCN3C(=O)c4cccc5cccc(c45)C3=O)CC2)c1 (configuration not stated)	16µM*	?	-99%	18µM*	?	?
O=C(Cc1ccc(S(=O)(=O)N2CCCC2)s1)Nc1cccc([N+](=O)[O-])c1	?	?	-9%	16µM*	i	.
COc1cc(C(=O)OCC(=O)N2CCCCCC2)c([N+](=O)[O-])cc1OC	?	14%	3%	-7%	i	4%
Cc1ccccc1Cn1nnc2c(=O)[nH]c(C3CCCN(C(=O)c4ccc(C(C)(C)C)cc4)C3)nc21 (configuration not stated)	?	?	-104%	26µM*	?	?
COc1ccc(-n2c(SCc3ccccn3)nc3c(c2=O)SCC3)cc1OC	0%	-8%	20µM*	-27%	i	1%
COc1ccccc1COc1cccn2c(N(C)C(=O)CCC3CCCC3)c(C)nc12	18µM*	-17%	-34%	15µM*	?	-3%
CC1(C)C=C2C(=NN(c3ccccc3)C(N)=C2C#N)CO1	13µM*	-9%	-18%	?	i	2%
NS(=O)(=O)c1cccnc1Nc1cccc(C(F)(F)F)c1	-21%	?	-8%	-28%	i	5%
Cc1nc(CC(=O)N2CCC(n3c(C4CCC4)nc4cccnc43)CC2)cs1	16%[9.04 µM]	.	.	-4%	?	.
Cc1ccc(-n2nc(C(=O)N3CCN(c4cc(Cl)ccc4C)CC3)c3c4ccccc4n(C)c3c2=O)cc1	-6%	-11%	1%	-1%	i	-11%
Cc1ccc(C(c2sc3nc(-c4ccco4)nn3c2O)N2CCC3(CC2)OCCO3)cc1 (configuration not stated)	-1%	-1%	-3%	7%	i	4%
CC(=O)c1c(C)[nH]c(C(=O)OCC(=O)Nc2cc(S(=O)(=O)N3CCCC3)ccc2Cl)c1C	?	?	-28%	23µM*	i	1%
c1ccc(CCCCN2CCN=C2Nc2ccccc2)cc1	?	12%	-6%	16µM*	i	-20%
CC(NC(=O)[C@H](C)N1C(=O)N2CCc3c([nH]c4ccccc34)[C@@]2(C)C1=O)c1ccccc1 (some centres not stated)	16µM*	?	-47%	?	?	-7%
Cc1ccc(-c2noc(CCC(=O)Nc3ccc4c(c3)OCO4)n2)cc1	?	0%	-43%	?	i	-3%
COc1ccc(C)cc1-n1c(-c2ccc(Cl)cc2)cc2c1CC(C)(C)CC2=O	?	0%	-15%	15µM*	i	0%
Clc1cccc(-c2nc3c4ccccc4ccn3c2Cc2ccsc2)c1	?	?	-11%	?	?	34%
CC(C)CC1Nc2ncnc(N3CCN(c4ccccc4)CC3)c2N(Cc2ccccc2)C1=O (configuration not stated)	16µM*	?	-19%	15µM*	?	-13%
CC12CCC(C/C1=N/O)C2(C)CBr (configuration not stated)	2%	12%	0%	6%	i	.
COc1ccc(/C=C/C(=O)NC(=S)NNC(=O)c2c(-c3ccccc3)noc2C)cc1	?	-1%	1%	26µM*	i	-18%
COc1cc(OC)cc(C(=O)Nc2cc(-c3nc4ccccc4[nH]3)ccc2C)c1	.	-10%	-22%	.	?	?
CC(=O)N(O)CCCCCNC(=O)CCC(=O)N(O)CCCCCNC(=O)CCC(=O)N(O)CCCCCN	21µM*!	-8%	-3%	12µM*!	i	?
COc1ccc(NC(=O)c2cccnc2Sc2ccccc2)c(OC)c1	0%	1%	2%	-27%	i	1%
COc1cccc(NC(=O)CSc2nc(C3CC3)nc3ccccc23)c1	1%	-1%	-8%	-9%	i	-9%
SMILES	TDP1 cell CPT	TGFb inhibitor	HepG2 viability	DT40 TDP1 no CPT	S2 tox	ATXN2 expr inh
COc1ccc(N2CCN(C(=O)c3cc(NC(C)=O)c4c(c3)ncn4CCc3ccccn3)CC2)cc1	4%	.	.	-19%	i	.
CN(CC(=O)Nc1ccc(Cl)c(C(F)(F)F)c1)C(=O)c1ccccc1SCC(=O)N1CCCC1	18µM*	?	-39%	?	i	-35%
CCCCN1C(=O)C(C(=O)OCC)CC2=C1CCCC2=O (configuration not stated)	-2%	-8%	2%	-7%	i	7%
Cc1ccc(NC(=O)C2CCCN(c3ncnc4c3nc3n4CCCCC3)C2)cc1Cl (configuration not stated)	?	?	2%	21µM*	i	-36%
COc1ccc(Cc2c(-c3ccc(F)cc3)nc3cc(C)c(Br)c(C)n23)c(C)c1	?	.	.	18µM*	i	29%
COc1ccc(NC(=O)CC2C(=O)N(c3cccc(OC)c3)C(=O)N2CCC2=CCCCC2)cc1 (configuration not stated)	?	-28%	-5%	23µM*	?	-30%
CC(=O)c1ccc(NC(=O)C2=CC(c3cccs3)=NS(=O)(=O)N2C)cc1	?	?	-7%	16µM*	i	2%
c1ccc(-c2nc(N3CCCCC3)nc3ccccc23)cc1	-23%	?	-32%	10%	.	3%
Cc1ccccc1CN(C)Cc1cc(=O)oc2c(C)c(C)ccc12	?	-9%	-73%	?	i	30%
COc1ccc(N2C(=O)/C(=C\c3ccco3)N=C2SCC(=O)N(C(C)C)C(C)C)cc1Cl	16µM*	0%	7%	16µM*	?	-13%
CCOc1ccc(Br)cc1CNCCSc1nnnn1-c1ccccc1	18µM*	?	-46%	?	?	0%
CCOC(=O)c1c(-c2ccccc2)csc1NC(=O)CCN1C(=O)c2ccccc2C1=O	2%	-7%	-4%	?	i	3%
C=CCN(Cc1ccc(OC)c(OC)c1)C(=O)c1cc2cc(F)ccc2[nH]1	13µM*	?	-41%	?	i	-20%
COc1cccc(-c2cc(CC3(O)CCN(CCCc4ccccc4)CC3)on2)c1	-14%	-1%	-3%	5%	i	-48%
